We go through 31 molecules from the supplement of paper PMC13380429.

Test [1] concerns Vero E6 infected with SARS-CoV-2. Briefly: morphology score (similarity to uninfected cells); higher = more like uninfected cells. The note with it: 24 h.
Test [2] shares this test system. Briefly: SARS-CoV-2 infection rate relative to infected DMSO; higher = more infection, active = 60 or less. The note with it: 24 h.

Each structure is given as a SMILES string.

Take `CCC1=C[C@@H]2CN(C1)Cc1c([nH]c3ccccc13)[C@@](C(=O)OC)(c1cc3c(cc1OC)N(C)[C@H]1[C@@](O)(C(=O)OC)[C@H](OC(C)=O)[C@]4(CC)C=CCN5CC[C@]31[C@@H]54)C2` [vinorelbine] (10 µM): in test [1], the morphology score is -0.193. In addition, the SARS-CoV-2 infection rate in test [2] was 115% (inactive).

In the case of `Nc1ccn([C@H]2C[C@H](O)[C@@H](CO)O2)c(=O)n1` [torcitabine] (10 µM), the morphology score in test [1] is -0.00729. Also, the SARS-CoV-2 infection rate in test [2] is 108% (inactive).

With `C[C@]12C[C@H](O)[C@H]3[C@@H](CCC4=CC(=O)CC[C@@]43C)[C@@H]1CC[C@@H]2C(=O)CO` [corticosterone] (10 µM), the morphology score in test [1] came out at 0.0999. Further, the SARS-CoV-2 infection rate in test [2] was 110% (inactive).

In turn, `CN(C)CCCN1c2ccccc2Sc2ccccc21` [promazine] (10 µM) had a morphology score in test [1] of 0.41. Moreover, the SARS-CoV-2 infection rate in test [2] is 91.5% (inactive).

Regarding `Cc1c(C(=O)N2CCOc3ccc(-c4ccc(N)nc4)cc3C2)ccc(S(C)(=O)=O)c1F` (0.833333 µM), the morphology score in test [1] was -0.0918. For the same molecule, the SARS-CoV-2 infection rate in test [2] is 110% (inactive).

For `C#C[C@]1(O)C=C[C@H]2[C@@H]3CCC4=CC(=O)CC[C@@H]4[C@H]3CC[C@@]21CC` [gestodene] (10 µM), the morphology score in test [1] came out at 0.149. In addition, the SARS-CoV-2 infection rate in test [2] is 107% (inactive).

For the molecule `CC1=C(C(=O)O)N2C(=O)[C@@H](NC(=O)[C@H](N)C3=CCC=CC3)[C@H]2SC1` [cephradine] (10 µM), in test [1], the morphology score stood at 0.0689. The SARS-CoV-2 infection rate in test [2] was 106% (inactive).

`Nc1ccccc1S(N)(=O)=O` [2-aminobenzenesulfonamide] (10 µM) registered a morphology score in test [1] of -0.162. Moreover, in test [2], the SARS-CoV-2 infection rate was 108% (inactive).

For `O=C(O)[C@H](Cc1ccc(Nc2nccc3ccncc23)cc1)NC1=C(Br)C(=O)C12CCCCC2` (10 µM), the morphology score in test [1] stood at 0.0401. Further, the SARS-CoV-2 infection rate in test [2] is 98% (inactive).

On to `CC(Oc1c(Cl)cccc1Cl)C1=NCCN1` (configuration not stated) [lofexidine] (10 µM), for which, in test [1], the morphology score was -0.13. Moreover, the SARS-CoV-2 infection rate in test [2] was 102% (inactive).

Take `CC/C(=C(/c1ccc(OCCN(C)C)cc1)c1cccc(O)c1)c1ccccc1` [droloxifene] (10 µM): in test [1], the morphology score is 0.73. In addition, the SARS-CoV-2 infection rate in test [2] is 24% (active).

Molecule `CN(C)C(=O)C(=O)c1cn(C)c2cc(Cl)c(C(=O)N3CCC(Cc4ccc(F)cc4)CC3)cc12` (10 µM) had a morphology score in test [1] of 0.323. In test [2], the SARS-CoV-2 infection rate is 82% (inactive).

`O=c1[nH]c(CCl)nc2sc3c(c12)CCCC3` (10 µM): in test [1], the morphology score was 0.193. Besides, in test [2], the SARS-CoV-2 infection rate was 104% (inactive).

Regarding `CC(C)NCC(O)c1cc(O)cc(O)c1` (configuration not stated) [metaproterenol] (10 µM), in test [1], the morphology score is 0.132. Besides, the SARS-CoV-2 infection rate in test [2] was 104% (inactive).

The molecule `O=C(c1ccc(Nc2nccc(-c3cc4ccccc4s3)n2)cc1)N1CCC(N2CCCC2)CC1` (0.833333 µM) had a morphology score in test [1] of 0.629. In test [2], the SARS-CoV-2 infection rate is 56% (active).

`COc1ccc(C(CN(C)C)C2(O)CCCCC2)cc1` (configuration not stated) [venlafaxine] (10 µM) had a morphology score in test [1] of 0.00722. Also, the SARS-CoV-2 infection rate in test [2] is 110% (inactive).

`Cc1cc(C)c(S(=O)(=O)Nc2cccc(C(F)(F)F)c2)c(C)c1` (10 µM): the morphology score in test [1] came out at 0.152. Besides, the SARS-CoV-2 infection rate in test [2] is 108% (inactive).

In turn, `COc1cc2ncn(-c3cc(OCc4ccccc4C(F)(F)F)c(C(N)=O)s3)c2cc1OC` (10 µM) gave a morphology score in test [1] of -0.0651. Besides, in test [2], the SARS-CoV-2 infection rate was 106% (inactive).

For `CC(=O)OCC(=O)[C@@]1(O)CC[C@H]2[C@@H]3CCC4=CC(=O)CC[C@]4(C)[C@H]3C(=O)C[C@@]21C` [cortisone-acetate] (10 µM), the morphology score in test [1] was -0.0698. Moreover, in test [2], the SARS-CoV-2 infection rate was 87.5% (inactive).

Regarding `C=C[C@](C)(O)CC[C@@H]1[C@@]2(C)CCCC(C)(C)[C@@H]2CC[C@@]1(C)O` [sclareol] (10 µM), in test [1], the morphology score was determined as 0.142. The SARS-CoV-2 infection rate in test [2] is 95.5% (inactive).

`CC[C@H](NC(=O)c1c(C)c(-c2ccccc2)nc2ccccc12)c1ccccc1` (10 µM): the morphology score in test [1] was 0.0423. Moreover, in test [2], the SARS-CoV-2 infection rate was 101% (inactive).

The molecule `O=C(COc1cccc2c(=O)[nH]ccc12)c1ccccc1` (10 µM) yielded a morphology score in test [1] of 0.0752. The SARS-CoV-2 infection rate in test [2] was 87% (inactive).

`COc1cc(Br)c(Nc2nc(-c3c(C)nc4ncccn34)cs2)c(Br)c1` (10 µM) had a morphology score in test [1] of -0.31. Besides, in test [2], the SARS-CoV-2 infection rate was 114% (inactive).

Regarding `O=C(Nc1ccccc1C(=O)Nc1ccc(CCO)cc1)c1ccc([N+](=O)[O-])cc1` (10 µM), the morphology score in test [1] is -0.0336. For the same molecule, the SARS-CoV-2 infection rate in test [2] was 112% (inactive).

As to `OC[C@H]1O[C@@H](n2cnc3c(NC4CCCC4)ncnc32)[C@H](O)[C@@H]1O` [N6-cyclopentyladenosine] (10 µM), in test [1], the morphology score is -0.0139. Besides, in test [2], the SARS-CoV-2 infection rate is 109% (inactive).

Consider `COc1ccc2[nH]c(C(=O)c3ccccc3)cc2c1` (0.833333 µM), for which, in test [1], the morphology score is -0.112. In addition, the SARS-CoV-2 infection rate in test [2] is 110% (inactive).

Molecule `Cc1occc(=O)c1[O-].Cc1occc(=O)c1[O-].[O]=[V+2]` [bis(maltolato)oxovanadium(IV)] (10 µM) came in with a morphology score in test [1] of -0.461. Further, the SARS-CoV-2 infection rate in test [2] was 106% (inactive).

With `CC(CCc1ccc(O)cc1)NCC(O)c1ccc(O)cc1` (configuration not stated) [ractopamine] (10 µM), in test [1], the morphology score was -0.0659. Further, in test [2], the SARS-CoV-2 infection rate is 111% (inactive).

In test [1], `CC(=O)[C@@]1(O)CC[C@H]2[C@@H]3C[C@H](C)C4=CC(=O)C=C[C@]4(C)[C@@]3(F)[C@@H](O)C[C@@]21C` [fluorometholone] (10 µM) registered a morphology score of 0.02. Further, the SARS-CoV-2 infection rate in test [2] is 110% (inactive).

Regarding `N#CC(c1ccc(Cl)cc1)c1c(Cl)cc(-n2ncc(=O)[nH]c2=O)cc1Cl` (configuration not stated) [diclazuril] (10 µM), the morphology score in test [1] worked out at 0.16. In test [2], the SARS-CoV-2 infection rate was 93% (inactive).

As for `CCCn1c(=O)c2[nH]c(C3CCCC3)nc2n(CCC)c1=O` (10 µM), the morphology score in test [1] amounted to 0.0194. Besides, the SARS-CoV-2 infection rate in test [2] was 105% (inactive).
